Test results: ChEMBL document CHEMBL3988442, “University of Dundee, Small-Polar-MMV Screening Library” (2021)
Among all 69,000 compounds or so, about 950 (1.4%) showed an effect of 50% or more. For the sample, strong results were picked, then their nearest neighbours and some compounds at random.

These compounds were tested on Mycobacterium tuberculosis (assay: Cornell M. t heat shock assay; further: in the data most compounds retested in dose-response had high values).
Assay type: functional, organism-based
Set-up: dose or concentration left out as unconfirmed

Row | SMILES | Percent Effect [%]
1 | CC(=O)N1CCC[C@@H](NCc2c[nH]c3ccccc23)[C@@H]1c1ccc(C)s1.Cl | 67.48
2 | CC(Cn1cccn1)NCc1csc(-c2ccsc2)n1 (stereo unspecified) | 22.32
3 | Cn1cc(C(=O)NCc2cn3c(n2)CN(C2CCOCC2)CC3)cn1.O=C(O)C(F)(F)F | -17.41
4 | Oc1cc(C2CCCCN2Cc2cccs2)nc(-c2ccccn2)n1 (stereo unspecified) | 103.7
5 | COCC(=O)N1CCCn2c(CN3CCOCC3)nnc2C1.O=C(O)C(F)(F)F | -20.35
6 | Cc1cc(CN2CCC(CNC(=O)c3nccc4ccccc34)C2)[nH]n1 (stereo unspecified) | 59.25
7 | O=C1OC2(CCN(C(=O)C3NCCc4[nH]cnc43)CC2)c2ccccc21 (stereo unspecified) | 26.76
8 | CCCc1nc(N2CCCN3CCC[C@H]3C2)c2cnn(C)c2n1 | -9.904
9 | CCOCCCn1c(NC(=O)c2cnc(C)s2)nc2ccccc21 | -7.023
10 | Cc1cc(C(=O)N2CCN(C)CC2)nn1CC(=O)NCc1ccccn1.Cl | -24.19
11 | O=C(Nc1ccccn1)c1nc(N2CCCC2)ncc1Cl | -2.485
12 | COc1ccc(CNC(Cn2cncn2)c2ccccc2)cc1C (stereo unspecified) | 7.595
13 | Cc1ccc(C(=O)N2CCC3(CCN3Cc3ccc(F)cc3)C2)cn1.O=C(O)C(F)(F)F (stereo unspecified) | 99.27
14 | CC(C)CN1CCN(C)C2(CCN(Cc3ccsc3)CC2)C1=O.O=C(O)C(F)(F)F.O=C(O)C(F)(F)F | -18.88
15 | CN(C)CCNC(=O)c1cc(-c2cnc(N3CCCC3)nc2)cn1C.O=C(O)C(F)(F)F | -14.58
16 | O=C(CN1CC(c2nc(C3CC3)no2)C1)NCc1ccc(F)cc1.O=C(O)C(=O)O | -19.44
17 | O=C(O)C(F)(F)F.O=C1CC[C@H]2[C@H](CCN2C(=O)C2CCCO2)N1Cc1cccnc1 (stereo partly specified) | 1.298
18 | N[C@@H]1CCC[C@@H](Oc2ccc(F)cc2Oc2cccc(F)c2)[C@@H]1O | 1.479
19 | CCNc1ncc(C(=O)N2CCOC(CCCC(C)C)C2)cn1 (stereo unspecified) | 101.8
20 | Cc1nc(C)c2c(n1)CCN(Cc1ccco1)CC2 | 1.706
21 | O=C(O)C(F)(F)F.O=C(c1ccno1)N1CCc2ncnc(-c3ccncc3)c2CC1 | 1.058
22 | Cc1ccccc1N1CCN(c2cc(N(C)C)ncn2)C(C)C1 (stereo unspecified) | 21.52
23 | c1ccc(-c2nc(CN3CCn4c(nnc4C4CC4)C3)cs2)cc1 | 10.73

Row | SMILES | Percent Effect [%]
24 | Cl.NC1CCc2nc(-c3ccncc3)nc(Nc3cccc(F)c3)c2C1 (stereo unspecified) | 82.22
25 | Cc1csc(CN(C)C2CCN(c3sccc3C#N)C2=O)n1 (stereo unspecified) | -26.99
26 | c1ccc(CN(Cc2cccc3cnccc23)CC2CCCO2)nc1 (stereo unspecified) | 13.24
27 | N[C@@H]1CCC[C@@H](Oc2ccc(F)cc2Oc2ccccc2)[C@@H]1O | -7.942
28 | CCN1CCC(=O)N(C)Cc2cc(F)ccc21 | 13.57
29 | CCc1ccc(CN2CCN(c3ncc(Cl)cn3)CC2)nc1 | 68.7
30 | CN(Cc1cc2cc(F)ccc2[nH]1)c1cc(C2CCCNC2)ncn1 (stereo unspecified) | 27.99
31 | COCCNC(=O)c1sc2ccccc2c1C1CCC(CN)CC1.Cl (stereo unspecified) | 16.29
32 | Cc1cc(NC(=O)NCCc2ccccc2)n(C)n1 | -19.68
33 | CCOc1cccc2c1OCC(=O)N(c1ccc3c(c1)OCCO3)C2 | 11.44
34 | O=C(O)C(F)(F)F.O=C(O)C(F)(F)F.c1cncc(-c2ccc3c(c2)CCC32CCN(Cc3ccco3)CC2)c1 | 104
35 | CCN1c2ccc(-c3cncn3CCCn3ccnc3C)cc2CC1C.Cl (stereo unspecified) | 100.1
36 | Cc1nc(NC2CC2)c2c(n1)c(C)nn2C | -10.52
37 | CN(C)c1ccc(CN(CCCn2ccnc2)Cc2c[nH]cn2)cc1.O=C(O)CC(O)(CC(=O)O)C(=O)O | 16.53
38 | O=C(C1NCCc2[nH]cnc21)N1CCC2(C=Cc3ccccc32)CC1 (stereo unspecified) | 4.298
39 | Cc1cc(C)n(CC2CCCN2CCS(=O)(=O)c2ccccc2)n1 (stereo unspecified) | 25.73
40 | C1CC(CN2C[C@H]3CC[C@@H]2CN(Cc2nnc(C4CC4)o2)C3)C1 | 16.6
41 | CC(C)Cn1c(=O)nc2n1C(=O)N(c1ccc(F)cc1)C2 | 4.992
42 | O=C(c1ccco1)N1CCc2ncnc(NCc3ccccn3)c2CC1 | 44.89
43 | Cc1ccnc(NC(=O)c2[nH]nc(C(C)C)c2Br)c1 | 68.96
44 | Cc1nccn1Cc1cccc(CNC(=O)c2ccn(C)c(=O)c2)c1 | -21.74
45 | O=C1CCCN1Cc1nnc2n1CCCN(C(=O)c1ccc[nH]1)C2 | 27.49
46 | Clc1ccc(C2(CNC3=NCCN3)CCCC2)cc1.I | 20.92

Row | SMILES | Percent Effect [%]
47 | CCc1cc(N(C)Cc2cc[nH]n2)n2nc(C)c(C)c2n1 | 19.05
48 | Cc1cc(CCC(=O)N(C)C)nc(C2CCCCN2)n1.Cl.Cl (stereo unspecified) | -7.222
49 | CC(C)N(C)Cc1nnc2n1CCCN(c1ncccn1)C2.O=C(O)C(F)(F)F | 11.35
50 | CCC1CN(C(=O)c2csc3nc(-c4ccc(Cl)cc4)cn23)CCN1 (stereo unspecified) | 59.48
51 | Cc1ccc(CN2CCC(O)(Cn3ccc4ncccc43)CC2)o1.Cl | -13.38
52 | Cc1cnn(CCNCc2nc(-c3ccsc3)oc2C)c1 | -4.227
53 | CCc1ncnc2c1CCN(Cc1ccc3c(c1)OCO3)CC2.O=C(O)C(F)(F)F | -11.62
54 | COc1ccc(Cl)cc1CS(=O)(=O)Cc1nc(C)no1 | 62.62
55 | CCn1c(CN(C)C)nnc1C1CCN(c2ccnc(C)c2)CC1 | 105.5
56 | COCCN1C(=O)CC(N2CCN(c3ccc(OC)cc3)CC2)C1=O (stereo unspecified) | 70.99
57 | Cl.O=C(Nc1ccc(F)cc1)C(c1ccccc1)N1CCOCC1 (stereo unspecified) | -22.41
58 | O=C(CN1CCCCCC1)NCc1cccnc1Oc1ccccc1 | 2.86
59 | CSc1ccc(CNC(c2ccc(F)cc2)c2nccn2C)cc1 (stereo unspecified) | 112.9
60 | Clc1cccc(N2CCC(NCc3ncc[nH]3)C2)c1 (stereo unspecified) | 62.08
61 | O=C(O)C(F)(F)F.O=C(O)C(F)(F)F.c1ccc(CO[C@@H]2CN(Cc3nccs3)[C@@H]3COC[C@@H]32)nc1 | 32.68
62 | CO[C@H]1CCN(C(=O)Cc2ccsc2)[C@@H]2CN(CC3CC3)C[C@H]12.O=C(O)C(F)(F)F | -6.3
63 | CC1=N[C@@]2(CC[C@@H]3CN(Cc4ccc(C)cc4)C[C@@H]32)C(=O)N1CC1CC1.O=C(O)C(F)(F)F | 0.8614
64 | Cc1nccc(-c2cccc(-c3ccn(CC4CCNC4)n3)c2)n1 (stereo unspecified) | -11.22
65 | Cc1nn(C)c(C)c1CCn1cncc1-c1ccc2c(c1)CC(C)N2C.Cl (stereo unspecified) | 15.02
66 | O=C(O)C(F)(F)F.O=C(c1cc(C2CC2)on1)N1C[C@@H]2COC[C@]2(COc2cccnc2)C1 | 24.08
67 | COc1c(CNC(c2ccccc2)c2ccc(F)cc2)c(C)nn1C (stereo unspecified) | -7.995
68 | Cc1nc(-c2ccc(F)c(F)c2)cc(C2CCNCC2)n1.Cl | -7.049
69 | O=C(NC(Cc1ccsc1)c1nccs1)C1CC1 (stereo unspecified) | -16.41

Row | SMILES | Percent Effect [%]
70 | OCCNc1cc(N2CCC(n3cc(C4CCCC4)nn3)CC2)ncn1 | 8.872
71 | COc1ccc(-c2cnc3c(c2)CN(C2CC2)C(=O)CCN3)cc1 | 36.55
72 | Cc1noc(C)c1C(=O)N1CCOC2(COCCN(C(C)C)C2)C1.O=C(O)C(F)(F)F (stereo unspecified) | 7.392
73 | CN(C)C(C(=O)Nc1nccs1)c1c(F)cccc1Cl (stereo unspecified) | 71.6
74 | Cn1cc(-c2nc(CN3CCN(CCO)CC3)cs2)cn1 | 7.212
75 | COc1cc(C(=O)N(C)C)ccc1NC(=O)c1ccsc1 | -21.05
76 | Cc1nc(CN2C[C@@H](CN3CCOCC3)[C@@H](CO)C2)c2ccccn12 | 1.211
77 | Cc1cc(C(=O)N2CCN(c3nc4c(C(C)C)cccc4s3)CC2)on1 | -0.7761
78 | Cc1cc(NCCN)nc(-c2ccccc2O)n1 | 74.35
79 | COc1cc(C(=O)Nc2c(C)noc2C)ccc1C | -2.052
80 | CN(C(=O)C(c1c(F)cccc1Cl)N(C)C)c1nccs1 (stereo unspecified) | -3.774
81 | O=C(O)C(F)(F)F.O=C(O)C(F)(F)F.O=C(O)C(F)(F)F.O=C1NC2(CCN(Cc3cccnc3)CC2)CC1c1cccnc1 (stereo unspecified) | -25.56
82 | Cc1ccc(N2CCO[C@H]3CN(Cc4nccs4)C[C@H]32)nn1.O=C(O)C(F)(F)F.O=C(O)C(F)(F)F | -20.26
83 | CC(C)N(C)Cc1cnc2n1CCN(S(=O)(=O)c1ccccc1)C2.O=C(O)C(F)(F)F | -26.7
84 | O=C(O)C(F)(F)F.O=C(O)C(F)(F)F.O=C(c1cccc(F)c1)N1CCN2C[C@H](OCc3cccnc3)C[C@H]2C1 | -1.159
85 | Cc1cc(CN(C)CCC(O)c2ccccc2)nn1C (stereo unspecified) | 0.01185
86 | COCc1nn(C(C)C)c2c1CCN(Cc1nccs1)C2.O=C(O)C(F)(F)F | -16.62
87 | Cn1cccc1CN1CCc2ncnc(-c3cccnc3)c2CC1 | -25.32
88 | CC(C)NC(=O)N1C[C@H](OCc2cccnc2)[C@H]2COC[C@H]21.O=C(O)C(F)(F)F | 2.427
89 | CC(C(=O)N1CCCC1)n1nc(-c2cccs2)cc(N)c1=O (stereo unspecified) | -4.273
90 | CC(C)C(NC(=O)Nc1ccc(F)cc1)C(=O)N(C)C (stereo unspecified) | 54.32
91 | O=C(CCN1CCCN(c2nccs2)CC1)NCC1CCCCC1 | 0.6887
